This passage reports INHIBITION results from ChEMBL document CHEMBL4513216, “Probing the Open Global Health Chemical Diversity Library for Multistage-Active Starting Points for Next-Generation Antimalarials” (ACS Infect Dis, 2020).

The structures appear in SMILES notation. The whole screen tested about 69,000 compounds, of which about 8,600 (12%) showed an effect of 50% or more. What follows is part of a selection rich in strong results, with near analogues and random picks from the rest.

The test concerns Plasmodium berghei. Kind of test: Screen against P. berghei liver stage (PbLuc), transformed with Luciferase, at 10uM. The class given is functional, HepG2. The settings on record: tested at 10 uM.
As for `COc1ccc(OCCN2CCCN(Cc3noc(C)n3)CC2)cc1`, the INHIBITION is given as 4.52%.

Take `CN1CCN(CCCNC(=O)C2CCCCC2)CC1`: the INHIBITION was determined as -24%.

For `Cc1ccc(C)c(NC(=O)Cn2cc(I)cn2)c1`, the INHIBITION came out at 49.1%.

For `CC(CN1CCOCC1)OC(=O)c1ccccc1Cl` (centres undefined), the INHIBITION was determined as 35.8%.

`O[C@@H]1CN(c2nc3ccccc3o2)CC[C@H]1c1ccc2c(c1)OCO2`: the INHIBITION is given as 39.3%.

On to `Cc1nccc(N2CCCC(C)(c3[nH]ncc3C(N)=O)C2)n1` (centres undefined), for which the INHIBITION worked out at -7.66%.

Take `Cc1cccc2c1nc1n2[C@@H](CNC(=O)NC(C)C)COC1`: the INHIBITION came to 11.6%.

Take `CCC(=O)NCc1ccc(N2CCCCC2)cc1`: the INHIBITION came to -0.578%.

As for `CC(C)C1Nc2ccccc2C(=O)N1CC(=O)Nc1nc2c(s1)CCC2` (centres undefined), the INHIBITION came out at 16.5%.

As for `CC(C)NC(=O)[C@H]1C[C@@H]2[C@@H](C1)OCCN2Cc1cnn(C)c1`, the INHIBITION is recorded as -4.56%.

For the compound `CNC(=O)c1cc2c(nc1NCC(C)C)CCN(C)CC2`, the INHIBITION is 48.7%.

As to `O=C(NC1CCN(c2cccc(OC(F)(F)F)c2)C1=O)C1CC1` (centres undefined), the INHIBITION was 61.1%.

On to `CCCC(N)CNS(=O)(=O)Cc1cccc(C#N)c1` (centres undefined), for which the INHIBITION is given as 39.3%.

In the case of `O=C(O)c1ccc(COc2cccc(Cl)c2)s1`, the INHIBITION is 8.49%.

Consider `CCNc1cc2c(nn1)CCN(C(=O)c1cccnc1N(C)C)C2`, for which the INHIBITION was 17.05%.

In the case of `Cn1nnc2c1CCN(Cc1ccco1)C2COCc1ccccc1` (centres undefined), the INHIBITION came out at -48.4%.

`CC1CCN(C(CNC(=O)CCn2cccn2)c2cccs2)CC1` (centres undefined): the INHIBITION came out at 40.7%.

Regarding `CN(C)c1nccc(C2CCN(c3ncccn3)CC2)n1`, the INHIBITION was 76.8%.

Regarding `CS(=O)(=O)N1CCC2(CCCN(c3ncc(F)cn3)C2)C1` (centres undefined), the INHIBITION was determined as 28.2%.

For `CCn1cnnc1C1CCN(C(=O)c2cccc(-n3cccc3)c2)CC1`, the INHIBITION is 20%.

With `CCOCCn1c(=O)[nH]c2cc(C(=O)N(C)CCc3cn[nH]c3)ccc21`, the INHIBITION is 50.1%.

As for `c1csc(CN2CCOCC3(CCN(C4CCOCC4)C3)C2)c1` (centres undefined), the INHIBITION was 11.6%.

As for `CCCC1c2ccccc2CCN1CCS(C)(=O)=O` (centres undefined), the INHIBITION amounted to 22.8%.

For the compound `CC(C)COCCCNC(=O)NC(C)c1ccc(-n2cncn2)cc1` (centres undefined), the INHIBITION came out at -12.3%.

Turning to `O=C(CCc1cc2n(n1)CCCNC2)N1CCC(N2CCOC2=O)CC1`, the INHIBITION was -39.2%.

With `CC(=O)N1[C@H](CN(C)C)C[C@@H]2CN(C(=O)Cc3cccs3)CC[C@@H]21`, the INHIBITION is -61.5%.

In the case of `Cc1nc(C2CCN(C)CC2)cc(N2CCOc3ccc(Cl)cc3C2)n1`, the INHIBITION worked out at 94.3%.

As for `CCCn1cc(NC(=O)c2cccc(CN3CC[C@H](O)C3)c2)nn1`, the INHIBITION stood at 65.6%.

Turning to `Cc1cc(C)n(Cc2cc(C(=O)N3CCCC3c3nccs3)n[nH]2)n1` (centres undefined), the INHIBITION stood at 10.7%.

`Cc1cc(Cl)c(C)c(S(=O)(=O)N2CCN(Cc3ccccn3)CC2)c1Cl`: the INHIBITION came out at 18.6%.

Consider `CCN1C[C@H]2CCN(C(C)=O)CC[C@H]2S1(=O)=O`, for which the INHIBITION came to -26.8%.

Turning to `CN1CCOC[C@H]1c1nc(-c2ccccc2)c[nH]1`, the INHIBITION is -23.1%.

`O=C(CN1CCN(C(=O)c2ccccc2)CC1)Nc1ccc(Br)cn1`: the INHIBITION was 47.3%.

As for `Fc1cccc(O[C@@H]2C[C@H]3CN(Cc4ccncc4)CCN3C2)c1`, the INHIBITION is reported as 90.7%.

As to `CC1N(c2cnn(C)c2)C(=O)COC12CCN(c1ccccn1)CC2` (centres undefined), the INHIBITION amounted to 39.5%.

With `O=C1CCC(=O)N1c1nn(Cc2c(F)cccc2Cl)cc1Cl`, the INHIBITION is on record as 24.8%.

With `COc1ccc(-n2cc(CNC(=O)c3ccccn3)nn2)cc1`, the INHIBITION was -15.9%.

For the compound `COc1cc(OC)cc(C2(O)CCN(Cc3nc(C)c(C)o3)CC2)c1`, the INHIBITION is 22.2%.

In the case of `CC(=O)Nc1c(C)cnn1Cc1cc(F)ccc1F`, the INHIBITION is reported as -8.21%.

As to `Cc1nnc(N2C[C@H](OCc3cccnc3)[C@H]3OCCC[C@H]32)s1`, the INHIBITION is given as 47.9%.

Turning to `CCc1c(C)sc2ncnc(N3C[C@H](O)[C@@H](N4CCCC4)C3)c12`, the INHIBITION was 48.5%.

Take `CN(C(=O)Cc1ccc(NC(=O)NC2CCC2)cc1)c1ccccc1`: the INHIBITION is given as 55.3%.

`O=C(C1CCCCC1)N1CCCC2(CCN(c3cnccn3)CC2)C1`: the INHIBITION was found to be -2.35%.

With `Cc1ccc2cc(C(=O)NCCN3CCS(=O)(=O)CC3)c(C)nc2c1`, the INHIBITION was 74.7%.

Take `Cc1ncc(C(=O)OCC2CCN(c3ccccc3)C2)s1` (centres undefined): the INHIBITION is 58.5%.

Regarding `Cn1cnc2ccc(NC(=O)CCCn3cccn3)cc2c1=O`, the INHIBITION came to 2.84%.

In the case of `CC(C)(C(N)=O)N1CCN(C(=O)c2ccn(-c3cccc(Cl)c3)n2)CC1`, the INHIBITION worked out at -14.6%.

For `COc1ccccc1-c1c[nH]c(C2CCCN2)n1` (centres undefined), the INHIBITION is recorded as -33.3%.

For `C[C@@H]1C[C@H]2CN(C(=O)c3ccncn3)C[C@H]2O1`, the INHIBITION came to -0.813%.

On to `O=C(Nc1ccccc1)N1CCN(Cc2noc(C3CC3)n2)CC1`, for which the INHIBITION is 17.4%.

Take `C[C@@H](NC(=O)c1ccc(Cl)cc1)c1onc(-c2cccnc2)c1C(=O)O`: the INHIBITION was determined as -4.82%.

As for `CCN1Cc2ccccc2CC2(CCN(C)CC2)C1=O`, the INHIBITION came to 26.5%.

Regarding `Cc1ccsc1C(CNC(=O)c1cc(=O)c2ccccc2[nH]1)N(C)C` (centres undefined), the INHIBITION was found to be -38.6%.

For the compound `CC(NC(=O)N1CCS(=O)(=O)CC1)c1c(F)cccc1Cl` (centres undefined), the INHIBITION was -5.275%.
